This is a sample that favours compounds with a hit; in the whole collection about 14% have one here.
USP10 inh: inhibitors of human USP10 deubiquitinase; Ubiquitin carboxyl-terminal hydrolase 10 (Homo sapiens), Q14694; purified USP10, Ub-rhodamine fluorescence, 60 min; inhibition, % at 20 µM; 47,000 tested, 1.1% active; AID 1645856, 2021
USP30 inh: inhibitors of human USP30 deubiquitinase. purified USP30, Ub-rhodamine cleavage fluorescence. inhibition, % at 25 µM. Ubiquitin carboxyl-terminal hydrolase 30 (Homo sapiens), Q70CQ3. 47,000 tested, 5.3% active
USP28 inh: inhibitors of human USP28 deubiquitinase; purified USP28, Ub-rhodamine cleavage fluorescence, 30 min; inhibition, % at 25 µM; 47,000 tested, 3% active; AID 1645857, 2021
USP17 inh: inhibitors of human USP17 deubiquitinase | purified USP17, Ub-rhodamine cleavage fluorescence, 3 h | inhibition, % at 50 µM | Ubiquitin carboxyl-terminal hydrolase 17-like protein 5 (Homo sapiens), A8MUK1 | 47,000 tested, 6.5% active
Target sequence (A8MUK1 whole entry, looked up): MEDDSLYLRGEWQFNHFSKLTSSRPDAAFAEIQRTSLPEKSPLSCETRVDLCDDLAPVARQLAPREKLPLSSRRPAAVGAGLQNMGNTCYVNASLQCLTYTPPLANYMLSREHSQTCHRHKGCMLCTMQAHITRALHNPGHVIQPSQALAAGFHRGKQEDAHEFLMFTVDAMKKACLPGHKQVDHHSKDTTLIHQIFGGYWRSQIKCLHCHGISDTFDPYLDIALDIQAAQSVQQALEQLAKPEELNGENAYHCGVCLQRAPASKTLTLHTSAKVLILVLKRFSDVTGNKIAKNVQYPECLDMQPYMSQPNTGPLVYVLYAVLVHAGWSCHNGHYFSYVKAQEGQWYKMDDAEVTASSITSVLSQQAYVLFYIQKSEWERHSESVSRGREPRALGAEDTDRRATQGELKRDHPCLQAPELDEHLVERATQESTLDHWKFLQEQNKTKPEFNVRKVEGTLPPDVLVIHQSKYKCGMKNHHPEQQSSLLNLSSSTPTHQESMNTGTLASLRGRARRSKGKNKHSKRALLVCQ
USP8 inh: inhibitors of human USP8 deubiquitinase; inhibition, % at 20 µM; 47,000 tested, 4.2% active; Ubiquitin carboxyl-terminal hydrolase 8 (Homo sapiens), P40818; purified USP8, Ub-rhodamine cleavage fluorescence, 30 min
* = called active by the depositor. No stated cut-off is given here; in the data, active means inhibition above about 30%; inactive means the rest.

Results for Cc1ccc(OCC(=O)Nc2onc3c2CCCC3)cc1C ?
USP10 inh: 6; USP30 inh: 21; USP28 inh: 30*; USP17 inh: 6; USP8 inh: 5

What do the screens show for `N#Cc1cccc(CN2CC[C@H](c3nnc(-c4cccnc4)o3)C2)c1`?
USP10 inh: 2; USP30 inh: 6; USP28 inh: 13; USP17 inh: 1; USP8 inh: 54*

What do the screens show for `COc1ccc(CCNC(=O)CSc2nnc(NC(=O)c3ccccc3OC)s2)cc1OC`?
USP10 inh: -1; USP30 inh: 32*; USP28 inh: 12; USP17 inh: 9; USP8 inh: -46

What do the screens show for `COc1ccc(-c2noc(N3CCCC(C(=O)N(C)c4ccc(OC)cc4OC)C3)n2)cc1` (centres undefined)?
USP10 inh: 5; USP30 inh: 11; USP28 inh: 0; USP17 inh: 17; USP8 inh: -1

Results for Cc1cc2cc(CNC(=O)NC3CCCCC3)ccc2n1C ?
USP10 inh: -5; USP30 inh: -84; USP28 inh: -14; USP17 inh: 33*; USP8 inh: -9

What do the screens show for `Cc1ccc(Cl)c(-n2nnc(C(=O)Nc3ccccc3C#N)c2C)c1`?
USP10 inh: 11; USP30 inh: 30*; USP28 inh: 6; USP17 inh: 56*; USP8 inh: 16

What do the screens show for `Cc1cc2c3c([nH]c2cc1S(=O)(=O)N1CCCCC1C)CCCC3=O` (centres undefined)?
USP10 inh: 5; USP30 inh: -52; USP28 inh: 4; USP17 inh: 37*; USP8 inh: 11

How did Cc1ccc2nc(CCc3ccc(NS(=O)(=O)c4ccc(F)c(F)c4)cc3)[nH]c2c1 do in these assays?
USP10 inh: 9; USP30 inh: 3; USP28 inh: 31*; USP17 inh: 1; USP8 inh: 9

How did COc1ccc(OCc2nc(-c3cc(C)nc4ccccc34)no2)cc1 do in these assays?
USP10 inh: -6; USP30 inh: 2; USP28 inh: 10; USP17 inh: 14; USP8 inh: 2

What do the screens show for `O=C(C1CCN(S(=O)(=O)c2cc(F)ccc2F)CC1)N1CCc2sccc2C1`?
USP10 inh: -4; USP30 inh: -1; USP28 inh: 7; USP17 inh: 33*; USP8 inh: 74*

What do the screens show for `O=C(CC(NCc1ccco1)C(=O)O)Nc1ccccc1Cl` (centres undefined)?
USP10 inh: 0; USP30 inh: -12; USP28 inh: -10; USP17 inh: 5; USP8 inh: 4

Results for CCc1ccc(NC(=O)CN2CCN(c3nc4ccccc4s3)CC2)cc1 ?
USP10 inh: 0; USP30 inh: -2; USP28 inh: 8; USP17 inh: -7; USP8 inh: -3

Results for c1ccc2c(-c3nc(C4CC4)no3)nnc(NC3CCCCC3)c2c1 ?
USP10 inh: 6; USP30 inh: 33*; USP28 inh: 17; USP17 inh: 1; USP8 inh: 12

How did Cc1snc(SCc2nc(COc3ccc(Cl)cc3Cl)n[nH]2)c1C#N do in these assays?
USP10 inh: 19; USP30 inh: 40*; USP28 inh: 40*; USP17 inh: 15; USP8 inh: -12

What do the screens show for `COc1ccc(-c2csc3ncnc(NCCCN4CCOCC4)c23)cc1`?
USP10 inh: -2; USP30 inh: 0; USP28 inh: -2; USP17 inh: -4; USP8 inh: -10

What do the screens show for `O=C(Cn1cnc2ccccc2c1=O)N1CCCC1`?
USP10 inh: 0; USP30 inh: 5; USP28 inh: -6; USP17 inh: 2; USP8 inh: 0

How did Cc1[nH]c2ccc(F)cc2c1CCNC(=O)c1cc2cc([N+](=O)[O-])ccc2oc1=O do in these assays?
USP10 inh: 7; USP30 inh: 14; USP28 inh: 2; USP17 inh: -32; USP8 inh: -14

Results for O=C(Cn1cnc2c(sc3ccccc32)c1=O)Nc1ccc(F)c(F)c1 ?
USP10 inh: -6; USP30 inh: -319; USP28 inh: -62; USP17 inh: 27; USP8 inh: -15

What do the screens show for `Cc1noc(/C=C/Nc2ccc(OC(F)(F)F)cc2)c1[N+](=O)[O-]`?
USP10 inh: 10; USP30 inh: -25; USP28 inh: -19; USP17 inh: -6; USP8 inh: 41*

What do the screens show for `Cc1ccc(-n2ccn3c(CCC(=O)NCc4ccco4)nnc3c2=O)cc1C`?
USP10 inh: -1; USP30 inh: 14; USP28 inh: 8; USP17 inh: 6; USP8 inh: -34

What do the screens show for `O=C1COc2ccc(-c3cc4n(c3)CCc3cc5c(cc3-4)OCO5)cc2N1`?
USP10 inh: -4; USP30 inh: -47; USP28 inh: 8; USP17 inh: 18; USP8 inh: 43*

How did CC(NC(=O)C1CCN(c2cnc(N3CCOCC3)nc2)CC1)c1ccc(F)cc1 (centres undefined) do in these assays?
USP10 inh: -6; USP30 inh: -26; USP28 inh: -10; USP17 inh: -14; USP8 inh: -2

How did Fc1ccccc1Cc1nc(-c2ccc3nncn3c2)no1 do in these assays?
USP10 inh: -3; USP30 inh: 0; USP28 inh: 53*; USP8 inh: 2

What do the screens show for `COc1ccc(/C=C(\C#N)c2nnc(N=CN(C)C)s2)cc1`?
USP10 inh: -5; USP30 inh: -12; USP28 inh: -6; USP17 inh: -13; USP8 inh: -40

Results for CC(CNC(=O)c1cc2c([nH]c1=O)CCCCC2)n1cncn1 (centres undefined) ?
USP10 inh: -3; USP30 inh: -7; USP28 inh: 1; USP17 inh: -7; USP8 inh: -40

How did Cc1cccc(NC(=O)CSC2=NC3(CCCCC3)Nc3ccccc32)c1 do in these assays?
USP10 inh: -6; USP30 inh: -80; USP28 inh: -8; USP17 inh: -21; USP8 inh: -33

How did Cc1cc(=O)n2[nH]c(CN(C(=O)c3ccccc3F)c3ccccc3)nc2n1 do in these assays?
USP10 inh: 0; USP30 inh: -3; USP28 inh: -16; USP8 inh: -64

Results for Cc1nn(-c2ccc(-c3ccccc3)nn2)c(C)c1S(=O)(=O)NC(C)C ?
USP10 inh: 6; USP30 inh: 21; USP28 inh: 8; USP17 inh: 37*; USP8 inh: -27

Results for O=c1c2c(nc3nc(-c4cccc5ccccc45)[nH]n13)CCC2 ?
USP10 inh: 5; USP30 inh: -8; USP28 inh: 6; USP17 inh: 1; USP8 inh: 10

Compound activity from PubChem.
